Reference: PubChem BioAssay AID1117319 (Southern Research Institute, 2015)
“And” between values parts separate entries of the source, which are not always exact repeats. Equal values may be shown once. Screen size: about 260,000 compounds; about 1,500 (0.58%) were called active. Not shown: some 5% with an inconclusive outcome.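 Rule for the calls: active = inhibition above a set limit at one or more doses, reproduced on every date tested; inconclusive = results disagree between test dates, or hit never tested in dose response; inactive = the rest.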 Only a sample is shown. Results with a measured potency or affinity are listed apart.

target: Virion infectivity factor (Human immunodeficiency virus type 1 group M subtype B (isolate BH10)) + Virion infectivity factor (Human immunodeficiency virus type 1 group M subtype B (isolate BRU/LAI)) + Virion infectivity factor (Human immunodeficiency virus type 1 group M subtype B (isolate PCV12)) + Virion infectivity factor (Human immunodeficiency virus type 1 group M subtype B (isolate HXB2)) + DNA dC->dU-editing enzyme APOBEC-3G (Homo sapiens) (UniProt P69720+P69721+P69722+P69723+Q9HC16); test: inhibitors of Vif binding to APOBEC3G peptide, primary screen, biochemical, TR-FRET, GST-Vif 1-94, biotin-A3G peptide, dose response retest (AID 1117319); conditions: hits give high values;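 note: Vif residues 1-94 fused to GST binding biotinylated APOBEC3G peptide 110-148; 0% = full assay without inhibitor and 100% = GST in place of GST-Vif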

inhibition, inactive:
CSCCC(NC(=O)c1ccccc1Cl)C(=O)N1CCN(c2ccccn2)CC1 (stereo not given) -6.33%
COc1ccc(-c2noc(CCC(=O)N3CCN(c4cccc(C(F)(F)F)c4)CC3)n2)cc1 22.9% and -0.11%
CC(C)N(Cc1ccccc1)C(=O)COC(=O)C1CCN(c2ccc(C(F)(F)F)cn2)CC1 -3.12%
O=C1C(=O)c2c(ccc3ccccc23)-c2ccccc21 -6.35%
Oc1ccc2ccccc2c1Br 0.97%
CCCCCCCCC#Cc1nc(C)ccc1OC -3.1%
CCOC(=O)N1C2=NC(C(=O)OC)=C(C(=O)OC)[C@@H]3Nc4ccccc4[C@]23C[C@H]1C(=O)OC 4.32%
C[C@H]1CN([C@@H](C)CO)C(=O)CCCn2nncc2CO[C@@H]1CN(C)C(=O)NC1CCCCC1 1.5%
O=C(O)c1ccccc1C(=O)Nc1ccc(-n2nccc2C(F)(F)F)cc1 -1.72%
O=C(CNc1ccc(F)cc1)N/N=C1\CCCc2ccccc21 -0.54%
COC(=O)CSc1nc(N)nc(C)c1Cl -8.89%
c1ccc2c3c(cc(N4CCOCC4)c2c1)OC1(N2CCOCC2)CCCCC1O3 (stereo not given) -2.4%
CC1=C(C(=O)N2CCOCC2)C(c2ccc(O)cc2)NC(=S)N1 (stereo not given) 17.4%
COc1cc(OC)cc(C(=O)N[C@H](C(=O)Nc2cc(C)cc(C)c2)C(C)C)c1 -1.59%
COc1ccc(OC)c2[nH]c(=O)c(CCNC(=O)C(=O)c3c(C)[nH]c4ccccc34)cc12 2.37%
CC[n+]1cccc(-c2nc3ccccc3s2)c1 5.45%
COC(=O)CSc1nnc(CNC(=O)c2cccc(C)c2)n1-c1ccccc1OC 6.5%
CCOC(=O)CSc1nnc(CNC(=O)Cc2ccccc2)n1-c1ccccc1OC -6.46%
Cc1ccc(CNC(=O)C2CC2c2ccccc2)cc1 (stereo not given) -6.49%
CN(CC(=O)Nc1c(Cl)cccc1Cl)C(=O)Cc1ccsc1 -2.32%
Cc1cc(NC(=O)C2CC(c3ccc(F)cc3)=NO2)no1 (stereo not given) 0.56%
CCc1cc2cccc(C)c2nc1SCC(=O)Nc1nonc1C 32.8%
COc1ccccc1CN(Cc1ccco1)S(=O)(=O)c1ccc(-n2cnnn2)c(OC)c1 0.86%
COc1cc(S(=O)(=O)N(Cc2ccccn2)Cc2ccco2)ccc1-n1cnnn1 -2.53%
CN[C@H]1C[C@H]2c3[nH]c4ccccc4c3CCN2C(=O)[C@H]1[C@H](C)O -5.11%
N#Cc1cc(N2CCCCC2)c([N+](=O)[O-])cc1C#N -2.18%
O=[N+]([O-])c1cc(F)c(N2CCCCC2)cc1N1CCOCC1 8.86%
CCN(c1ccccc1)S(=O)(=O)c1ccc(Oc2ccccc2)c(N)c1 2.08%
COc1cccc(C2=NOC(C(=O)NCc3cccs3)C2)c1 (stereo not given) -3.08%
COc1ccc(C2=NOC(C(=O)NCc3cccs3)C2)cc1 (stereo not given) -3.82%
COc1cc(-n2c(C)nc3ncn(-c4ccccc4)c3c2=O)cc(OC)c1OC 2.62%
CC(=O)Nc1ccc(OCC(O)Cn2cccn2)cc1 (stereo not given) -6.52%
CCCN(CC(=O)Nc1ccccc1C)C(=O)C1CCN(C(=O)Nc2ccccc2)CC1 -0.04%
O=C(Oc1ccccc1)c1cccc(N2C(=O)CCC2=O)c1 -0.79%
N#Cc1c(Nc2cccc(F)c2)sc2c(O)cc(=O)[nH]c12 -5.54%
O=C(CCc1ccc(S(=O)(=O)NCCc2ccccc2)cc1)NCc1ccc2c(c1)OCO2 -2.37%
CS(=O)(=O)N(CCc1ccccc1)CC(=O)Nc1ccc2c(c1)OCO2 13.8%
CS(=O)(=O)N(CC(=O)Nc1ccc2c(c1)OCCO2)Cc1ccccc1 24.5%
CCCNS(=O)(=O)c1ccc(CCC(=O)Nc2ccc3c(c2)OCO3)cc1 2.82%
CC1(C)Cc2c(sc3nc(SCC(=O)N4CCOCC4)nc(N)c23)CO1 3.98%
CSc1nc(C)cc(OCC(=O)n2nc(C)cc2C)n1 1.86%
CC(=O)Nc1sc2c(c1C(c1ccccc1)N1CCOCC1)CCCC2 (stereo not given) 5.78%
CCOC(=O)c1ccc(NC(=O)C(=O)NCc2ccncc2)cc1 27%
O=[N+]([O-])c1c(NCCO)cc(N2CCC3(CC2)OCCO3)c2nonc12 -8.02%
CC(=O)OCCNc1cc(N2CCN(C)CC2)c2noc3c2c1C(=O)c1ccccc1-3 3.2%
CCOC(=O)c1coc(C(=O)OCC)c1C(=O)OCC -10.9%
COc1ccc(-c2csc(NC3=NCCCCC3)n2)cc1 -3.94%
O=C1NC(=S)N/C1=C/c1cc([N+](=O)[O-])ccc1O 0.15%
O=C1NC(=S)N/C1=C\c1cccc([N+](=O)[O-])c1 0.47%
O=C(/C=C\Nc1ccc2c(c1)OCO2)c1ccccn1 -6.96%
O=C(/C=C\Nc1ccccn1)c1ccccc1 1.92%
O=C(NCc1cccnc1)c1cc2nc(-c3cccs3)cc(C(F)(F)Cl)n2n1 -9.65%
Cn1c(CNc2ccccc2O)nc2ccccc21 17.5%
COc1ccc(NCc2nc3ccccc3n2CCOc2ccc(C)cc2)cc1 8.44%
CCOc1ccc(NCc2nc3ccccc3n2CCOc2ccccc2)cc1 11.4%
CCCn1c(CNc2ccc(Br)cc2)nc2ccccc21 -3.54%
CCOC(=O)n1c(=O)oc2cc(S(=O)(=O)N3CCOCC3)ccc21 9.96%
COc1ccc(Cc2nnc(SCC(=O)NCc3ccco3)o2)cc1 3.47%
COc1ccc(-c2nnc(-c3cccs3)o2)cc1OC 25.2%
COc1cc(-c2nnc(-c3cccs3)o2)cc(OC)c1OC 2.65%
